Experimental data taken from PubChem BioAssay AID720542 (National Center for Advancing Translational Sciences (NCATS), 2013).
Hit rate of the full screen: of about 360,000 compounds, about 740 (0.21%) were called active. About 2% were inconclusive and are not listed. For the sample, actives were picked, then their nearest neighbours and some compounds at random. Unmarked numbers belong to inactive results. The call rests on the fitted dose curve; in most records, active means well fitted inhibition curve with a large enough effect; inconclusive means small, poorly fitted or top-dose-only effect; inactive means no such curve, though single readings can be large or run the other way.

The compounds below were run on Plasmodium falciparum AMA1 (3D7) - RON2 peptide interaction (assay: qHTS for Inhibitors of AMA1-RON; Towards Development of Antimalarial Drug Lead: Primary Screen). Settings: AlphaScreen AMA1-biotinylated RON2 peptide binding; series mostly up to 58.2 µM; activity change, negative = inhibition: at the top concentration.
Text: Plasmodium, the causative agent of malaria, is one of the world's deadliest parasitic diseases. Currently there is no vaccine available and there is widespread resistance to common anti-malarial drugs. This warrants novel, alternative approaches for developing improved therapy. During infection, one such essential interaction is between two parasite proteins, the apical membrane antigen1 (AMA1) that is translocated onto the merozoite surface and the rhoptry neck protein 2 (RON2), which is transferred to the red blood cells (RBC) membrane during invasion (Besteiro et.al., 2009). Recently, the Miller lab has shown that the interaction between AMA1 and RON2 is essential for junction formation of the parasite with the host cell (Srinivasan et.al., 2011). The binding of the RON2 peptide to the hydrophobic pocket in AMA triggers the formation of the moving junction which provides a firm anchor for the parasite to pull itself into the RBC using its actin-myosin motor; an irreversible step that commits the parasite for invasion. Only one AMA1 and RON2 genes exists in Plasmodium and there are no alternate pathways. Moreover, the region corresponding to RON2 peptide is conserved in all P. falciparum isolates for which sequences are available. The key residues in the AMA1 hydrophobic pocket that binds RON2 are also conserved and indicate a functional constraint governing this essential step in invasion since a short RON2 peptide (RON2L) corresponding to the binding region on AMA1 is sufficient to compete with the native RON2 protein and inhibits invasion (Tonkin et.al, 2011). Therefore, developing small molecule inhibitors of this interaction offers a promising target opening a new arena for anti-malarial therapeutics drug design.
In collaboration with the Miller lab, a quantitative High Throughput Screen using the AlphScreen technology was developed using a recombinant his-tagged AMA1 and a biotinylated RON2 peptide. This fluorescent screen was assayed against the NIH Molecular Libraries Small Molecule Repository (MLSMR). Inhibition of this protein-protein interaction is the desired outcome of this assay. However, due the limitations of this AlphaScreen assay, a large number of artifacts were observed. An AlphaScreen counterscreen was run to identify the true inhibitors, triage compound activity, and weed out false positives.
NIH Chemical Genomics Center [NCGC]
NIH Molecular Libraries Probe Centers Network [MLPCN]
Assay Submitter (PI): Louis Miller, National Institute of Allergy and Infectious Disease (NIAID)
Two microliters of his-tagged AMA1 3D7 allele protein (final concentration 25 nM) was dispensed into a 1,536-well assay plate. Small molecules and positive control peptides were pin-transferred (23 nL or 46 nL) via Kalypsys pin-tool equipped with a 1,536-pin array, resulting in final compound and peptide concentration ranges of 91.5 nM - 57.2 µM, and 15.6 nM - 2.00 µM, respectively. Unlabeled RON2 peptide or R1 peptide ([…]) that specifically binds the 3D7 AMA1 was used as a positive control that inhibited the binding of RON2L to AMA1. After 15 minutes incubation, 1 uL of biotinylated RON2 peptide (final concentration 25 nM) or buffer were dispensed and the assay plate was incubated for an additional 30 minutes at room temperature and protected from light. This was followed by an addition of 1 uL mixture of donor and acceptor beads (10 ug/mL final concentrations for each). The plates were incubated for 30 min at room temperature and read using the EnVision(R) plate reader (PerkinElmer). Maximum inhibition response was normalized to the positive control signal while no inhibition response was normalized to the DMSO treated wells.
Further: nearly all actives have a fitted effect of over 45% in size.
Potency means the concentration at half of the fitted maximal effect.
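Wherever activity change, negative = inhibition is given: 0% = vehicle wells and -100% = peptide control.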

Structure (SMILES) | activity change, negative = inhibition | Potency
Cc1ccccc1NC(=O)COC(=O)c1cc(C)n(C2CC2)c1C | 4.53% [at 11.6 µM] | –
CCOC(=O)C1(Cc2ccccc2C)CCCN(S(C)(=O)=O)C1 (stereo not given) | 8.1% | –
O=C(O)c1ccc2c(=O)n3c(nc2c1)/C(=C/c1ccc(OC(F)F)cc1OC(F)F)CC3 | – | 20 µM (active)
CC1(C)CC(=O)c2cnc3nc4ccccc4n3c2C1 | -13.2% | –
COc1ccc(C(C#N)=C2C=CC(=NO)c3ccccc32)cc1 | – | 12.6 µM (active)
CSc1nnc2c(n1)OC(c1cn(C)c3ccccc13)N(C(C)=O)c1ccccc1-2 (stereo not given) | 5.41% | –
COc1ccc(C)cc1S(=O)(=O)Nc1cccc(Cl)c1Cl | 3.36% | –
COc1ccc(CN2CCC(c3nc4ccc(Cl)cc4[nH]3)CC2)cc1 | -0.0124% | –
C=CC(=O)Nc1ccc(Nc2ccnc(Nc3ccc(N4CCN(C)CC4)cc3)n2)cc1 | – | 15.8 µM (active)
CC(C)(C)OC(=O)N1CCC(C(=O)Nc2cccc(C(=O)NCCc3ccccc3)c2)CC1 | 8.21% | –
COCCOC(=O)C1=C(C)NC(=O)NC1c1cc2c(cc1Br)OCO2 (stereo not given) | -11.6% | –
CCN(CC)C(=O)CSc1nnc(-c2cnccn2)n1-c1ccc(C)cc1 | -8.2% | –
CCOc1cc(C(=O)N(Cc2ccccc2)c2ccc(C)cc2)ccc1OCC(=O)N1CCOCC1 | 6.38% | –
Cc1ccc(S(=O)(=O)N2CCCCC2)cc1NC(=O)CCNC(=O)c1ccccc1 | 2.37% | –
CCCC1CC(C)(C(=O)Cn2[nH]c(=O)ccc2=O)OC1=O (stereo not given) | 2.13% | –
COc1nc(N(C)C)nc(N2CC(=O)N(CCNS(=O)(=O)c3ccc(C)cc3)C2=N)n1 | 4.54% | –
COc1ccc(C(CNC(=O)c2ccc(OCc3cscn3)cc2)N2CCCC2)cc1 (stereo not given) | -4.79% | –
COc1ccc(NC(=O)NC2CC3CCCC(C2)N3Cc2ccccc2)cc1 (stereo not given) | 1.56% | –
CN(C)c1ccc(Nc2c3c4c(cccc4n(C)c2=O)C(=O)c2ccccc2-3)cc1 | – | 4.47 µM (active)
Cc1ccc(N)cc1-n1c(C)ccc1C | -2.66% | –
CCOC(=O)N1CCN(C(=O)COCc2cc(-c3ccc4c(c3)OCO4)on2)CC1 | 5.8% | –
CN1CCN(Cc2nc3cc(NC(=O)COc4ccc([N+](=O)[O-])cc4)ccc3n2C)CC1 | 7.7% | –
CC(C)C(O)C1CCN(Cc2nc(Cc3ccccc3Cl)no2)CC1 (stereo not given) | 45.3% | –
CC1=C(C(=O)OC(C)(C)C)C(c2ccc(Br)cc2)NC(=O)N1CCCC(=O)O (stereo not given) | -7.79% | –
c1ccc(CSc2nnc(-c3ccco3)c(-c3ccco3)n2)cc1 | – | 31.6 µM (active)

Structure (SMILES) | activity change, negative = inhibition | Potency
CC1(C(=O)NCc2ccco2)Cc2c(-c3ccc4c(c3)OCO4)ccnc2O1 (stereo not given) | -5.41% | –
COc1ccc(CNC(=O)c2ccc(NS(=O)(=O)c3ccc4[nH]c(=O)[nH]c4c3)cc2)cc1OC | -5.23% | –
CC(NC(=O)c1ccc(N2CCNCC2)c([N+](=O)[O-])c1)C12CC3CC(CC(C3)C1)C2 (stereo not given) | -12.1% | –
CCc1c(C)[nH]c(=S)c(C#N)c1C | 22.4% | –
O=c1ccc2c(-c3ccccc3S(=O)(=O)O)c3ccc(O)c(O)c3oc-2c1O | – | 5.01 µM (active)
COc1cccc(N(CC(=O)NC2CCCC2)C(=O)Cn2nnc(-c3ccc(C)cc3)n2)c1 | -14.7% | –
Cc1ncoc1C(=O)NCCC(c1ccccc1)c1ccccc1 | -4.05% | –
COCCNC(=O)C1CCCN(Cc2ccccc2Cl)CC1 (stereo not given) | -2.5% | –
COc1ccc(C2CC(c3ccc(Cl)cc3Cl)Nc3nc(N)nn32)cc1OC (stereo not given) | -7.14% | –
COc1ccc(N2CCN(C(=S)Nc3ccc(S(N)(=O)=O)cc3)CC2)cc1 | -9.14% | –
CSCc1cc(N2CCOCC2)nc(SCc2ccc(Cl)cc2Cl)n1 | -1.83% | –
COC(=O)c1ccc(NC(=O)CSc2nncc3ccc(OC)c(OC)c23)cc1 | -13.1% | –
CC(C)C(=O)NCC(c1cccs1)S(=O)(=O)c1ccc(F)cc1 (stereo not given) | 20.5% | –
Cc1ccc(C2CC(c3cccc(Br)c3)n3nc(N)nc3N2)cc1 (stereo not given) | -13% | –
CC(Sc1nnnn1C1CCCCC1)C(=O)O (stereo not given) | 25.4% | –
CCOc1ccc(NC(=O)CN(C)C(=O)c2cccc(S(=O)(=O)N3CCCC3)c2)cc1OCC | 5.03% | –
COC(=O)c1ccc(OCC(O)CN(CCO)CC(O)Cn2ccc3ccccc32)cc1 (stereo not given) | 9.1% | –
O=C(NC1CCCC1)C(NS(=O)(=O)c1ccc(Br)s1)c1ccccc1 (stereo not given) | 4.01% | –
COc1cc(Cl)c(C)cc1NC(=O)CSc1nnc(-c2ccco2)n1CC(C)C | -19.4% | –
Cc1ccc([N+](=O)[O-])c(OCCCNCC(C)O)c1 (stereo not given) | 2.5% | –
CC(C)(C)C1CCC(=O)N2CCC[C@]2(c2ccccc2)C1 (stereo not given in full) | 1.71% | –
COCCN(C(=O)c1ccco1)c1nnc(-c2ccc(OC)cc2)s1 | 3.14% | –
CN(C)/C=C(/C(=O)c1ccc(Cl)c(Cl)c1)c1nnnn1-c1ccccc1 | 25.1% | –
CC(=O)c1c(C)[nH]c(C(=O)OCC(=O)Nc2cc(S(=O)(=O)N3CCCCC3)ccc2C)c1C | 6.19% | –
CCCC1(C(=O)OC)NC(c2ccco2)C2C(=O)N(C)C(=O)C21 (stereo not given) | -5.83% | –
